{"source": "PubChem BioAssay (NCI)", "note": "About 83,000 compounds went through this panel and 20% of them were active in at least one assay; those are over-represented in the sample as a whole.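 Treatment: one concentration, 48 hours, 96-well format. Scoring: percent growth, with anything below 10 considered active.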 Calls of active or inactive are those of the source.", "data": [{"system": "HL-60(TB) leukemia", "test": "NCI-60 one-dose screen, 48 h (100 = growth as untreated, 0 = no growth, -100 = all killed)", "conditions": "10 µM unless noted", "values": [{"smiles": "C#CC[C@@H]1C[C@]2(C)[C@H]3CC=C4[C@H]5[C@@H](C)[C@H](C)CC[C@]5(C(=O)NCCCCN)CC[C@@]4(C)[C@]3(C)CC[C@H]2C(C)(C)[C@H]1OC(C)=O", "growth": "21.3% (inactive)"}, {"smiles": "Cc1ccc(-c2nc3ccccn3c2/C=C2/C(=O)Nc3cc(Cl)ccc32)cc1", "growth": "50.3% (inactive)"}, {"smiles": "COC(=O)[C@]12CC[C@@H](C)[C@H](C)[C@@H]1C1=CC[C@@H]3[C@@]4(C)C/C(=N\\O)[C@H](O)[C@@]5(C)COC(=C45)C[C@@]3(C)[C@]1(C)CC2", "growth": "-59.8% (active)"}, {"smiles": "Cc1c2c(cn1Cc1ccccc1)CCc1cn[nH]c1-2", "growth": "90.6% (inactive)"}, {"smiles": "CCCCCCNC(=O)Oc1ccc(/C(=C(\\C)c2ccc(Cl)cc2)c2ccc(OCCN3CCCCC3)cc2)cc1", "growth": "-18.5% (active)"}, {"smiles": "COC(=O)CNC(=O)[C@H](Cc1ccccc1)NCc1ccncc1", "growth": "88.6% (inactive)"}, {"smiles": "COc1ccc(Nc2nc(SCC(C)C)nc(-c3ccc(F)cc3)c2C#N)cc1", "growth": "38.4% (inactive)"}, {"smiles": "CCCCN(CCCC)CCCOC(=O)c1ccc(N)cc1", "growth": "76.4% (inactive)"}, {"smiles": "CCCC1CCC(O)(C(C)(O)C(=O)NC2C(=O)N3NCCCC3C(=O)N(O)C(C)C(=O)N3NCCCC3C(=O)N3NCC(O)CC3C(=O)NC(C)C(=O)OC2C(C)C)OC1CC", "note": "(configuration not stated)", "growth": "-91.3% (active)"}, {"smiles": "O=C(Nc1ccc(N2CCNCC2)cc1)c1[nH]ncc1Nc1cc(C2CC2)ncn1", "growth": "67.9% (inactive)"}, {"smiles": "OC(c1ccccn1)C(O)c1ccccn1", "note": "(configuration not stated)", "growth": "97.3% (inactive)"}, {"smiles": "O=C(N/N=C/c1c(Cl)cccc1Cl)c1cccnc1Nc1cccc(C(F)(F)F)c1", "growth": "28.1% (inactive)"}]}]}
